The panel holds about 83,000 compounds, 20% with a hit somewhere; the sample as a whole holds those more often.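 Activity criterion: percent growth below 10, measured after cells in 96-well plates were exposed to a single compound concentration for 48 hours.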 Values without a mark were called inactive. The source made the active and inactive calls.

The values below come from PubChem BioAssay (NCI).

Test systems include SK-MEL-2 melanoma; EKVX NSCLC; SN12C renal; UO-31 renal; TK-10 renal; ACHN renal; CAKI-1 renal; A498 renal; CCRF-CEM leukemia; MOLT-4 leukemia; SR leukemia; RPMI-8226 leukemia; OVCAR-8 ovarian; OVCAR-4 ovarian; SK-OV-3 ovarian; IGROV1 ovarian; OVCAR-3 ovarian; OVCAR-5 ovarian; HS 578T breast; NCI/ADR-RES ovarian.
Common to all, as to test: NCI-60 one-dose screen, 48 h (100 = growth as untreated, 0 = no growth, -100 = all killed)
Holding throughout (conditions): 10 µM unless noted

`COc1ccc(-c2cn(-c3cccc(C(=O)/C=C/c4cc(OC)c(OC)c(OC)c4)c3)c(=O)[nH]2)cc1`: the growth is -21.5% (active) in the assay on SK-MEL-2 melanoma; 6.73% (active) in the assay with EKVX NSCLC; 9.79% (active) with SN12C renal; -33.9% (active) in the assay with UO-31 renal; 60.8% in the assay on TK-10 renal; -49.9% (active) in the assay on ACHN renal. Further, the growth in the assay with CAKI-1 renal was -12.1% (active); with A498 renal, 62.8%; in the assay with CCRF-CEM leukemia, 6.11% (active); in the assay with MOLT-4 leukemia, 3.77% (active); in the assay on SR leukemia, -12.5% (active); in the assay with RPMI-8226 leukemia, -45.8% (active). The growth in the assay on OVCAR-8 ovarian is 12.4%; with OVCAR-4 ovarian it was 25%; with SK-OV-3 ovarian, 31.6%; in the assay on IGROV1 ovarian it was 8.71% (active); in the assay with OVCAR-3 ovarian it was -13.6% (active).
As for `CCCCCCNCc1cc(C(C)(C)C)cc(CNCCCCCC)c1O`, the growth was -7.07% (active) in the assay on SK-MEL-2 melanoma; -47.9% (active) in the assay on EKVX NSCLC; -42.2% (active) in the assay on SN12C renal; -80.7% (active) in the assay on UO-31 renal; -80.4% (active) in the assay on TK-10 renal; -84.2% (active) in the assay with ACHN renal. In addition, the growth is 16.7% in the assay with CAKI-1 renal; -7.12% (active) in the assay with A498 renal; -10.4% (active) in the assay with CCRF-CEM leukemia; -14.8% (active) with MOLT-4 leukemia; -52% (active) in the assay with SR leukemia; -29.8% (active) with RPMI-8226 leukemia. In addition, the growth in the assay with OVCAR-8 ovarian is -80.2% (active); in the assay with OVCAR-5 ovarian it was -69.9% (active); in the assay on OVCAR-4 ovarian it was -94.8% (active); with SK-OV-3 ovarian, -90.5% (active); with OVCAR-3 ovarian, -86.6% (active); with HS 578T breast it was -22.1% (active). In addition, the growth in the assay on NCI/ADR-RES ovarian was -87.6% (active).
Regarding `COc1cc(C(=O)/C=C/c2c(C(F)(F)F)nc3ccccn23)cc(OC)c1OC`, the growth in the assay on SK-MEL-2 melanoma was -49.3% (active); with EKVX NSCLC, -0.4% (active); with SN12C renal it was 3.89% (active); in the assay on UO-31 renal, -71.1% (active); with TK-10 renal, 11.2%; in the assay with ACHN renal, -78.7% (active). Besides, the growth in the assay with CAKI-1 renal was -25.5% (active); in the assay on A498 renal it was 8.53% (active); in the assay with CCRF-CEM leukemia, 5.58% (active); in the assay with MOLT-4 leukemia, 4.22% (active); with SR leukemia it was -9.2% (active); with RPMI-8226 leukemia it was -14.6% (active). The growth in the assay on OVCAR-4 ovarian is 8.45% (active); with SK-OV-3 ovarian, -1.92% (active); in the assay on IGROV1 ovarian, 9.02% (active); in the assay with OVCAR-3 ovarian, -57.3% (active).
For the molecule `Cc1nc(Nc2ccc(NC(=S)Nc3ccccc3)cc2)nc2nc(Nc3ccc(S(=O)(=O)O)cc3)[nH]c(=O)c12`, the growth in the assay on SK-MEL-2 melanoma is 104%; in the assay on EKVX NSCLC it was 111%; in the assay on SN12C renal it was 109%; with UO-31 renal it was 78.9%; in the assay with TK-10 renal, 125%; in the assay with ACHN renal, 128%. For the same molecule, the growth in the assay with CAKI-1 renal is 82.5%; with A498 renal, 158%; in the assay with CCRF-CEM leukemia, 84.5%; with MOLT-4 leukemia it was 89.7%; in the assay on SR leukemia, 47.5%; with RPMI-8226 leukemia, 79.2%. Moreover, the growth in the assay with OVCAR-8 ovarian was 49.8%; in the assay with OVCAR-5 ovarian, 103%; with OVCAR-4 ovarian, 113%; in the assay on SK-OV-3 ovarian, 98.3%; in the assay with HS 578T breast, 111%; in the assay with NCI/ADR-RES ovarian it was 106%.
Take `C[C@]12CCC(=O)C[C@H]1CC[C@@H]1[C@@H]2CC[C@@]2(C)[C@H]1CC[C@]2(O)C(=O)CO`: the growth in the assay on SK-MEL-2 melanoma was 106%; in the assay on EKVX NSCLC, 107%; in the assay on SN12C renal, 101%; in the assay with UO-31 renal, 91.6%; with TK-10 renal, 131%; in the assay with ACHN renal, 96.7%. Also, the growth in the assay on CAKI-1 renal is 106%; with A498 renal, 97.1%; with CCRF-CEM leukemia, 105%; with MOLT-4 leukemia, 107%; with SR leukemia, 106%; with RPMI-8226 leukemia, 103%. The growth with OVCAR-8 ovarian was 108%; with OVCAR-5 ovarian it was 92.3%; in the assay with SK-OV-3 ovarian, 105%; in the assay on IGROV1 ovarian, 103%; with OVCAR-3 ovarian, 115%; with HS 578T breast, 99.1%. Also, the growth in the assay on NCI/ADR-RES ovarian was 107%.
As for `Cc1nc(Nc2ccc(NC(=S)Nc3ccccc3)cc2)c2ccccc2n1`, the growth is 111% in the assay with SK-MEL-2 melanoma; 95.6% with EKVX NSCLC; 101% in the assay on SN12C renal; 85.7% in the assay on UO-31 renal; 131% in the assay on TK-10 renal; 102% with ACHN renal. In addition, the growth in the assay with CAKI-1 renal is 91.3%; with A498 renal, 100%; in the assay on CCRF-CEM leukemia, 93.1%; with MOLT-4 leukemia, 85.6%; in the assay on SR leukemia, 80.5%; with RPMI-8226 leukemia it was 98.6%. Besides, the growth in the assay with OVCAR-5 ovarian was 110%; with OVCAR-4 ovarian, 121%; in the assay on SK-OV-3 ovarian, 107%; with IGROV1 ovarian it was 99.8%; with OVCAR-3 ovarian, 118%; with HS 578T breast it was 96%. In the assay on NCI/ADR-RES ovarian, the growth is 107%.
In the case of `Cc1c2c(cn1Cc1ccccc1)CCc1cn[nH]c1-2`, the growth is 96.4% with SK-MEL-2 melanoma; 99.1% in the assay on EKVX NSCLC; 98.3% in the assay on SN12C renal; 75.2% in the assay with UO-31 renal; 118% in the assay with TK-10 renal; 99.6% in the assay with ACHN renal. Further, the growth in the assay on CAKI-1 renal is 84.1%; in the assay with A498 renal it was 108%; with CCRF-CEM leukemia, 77%; in the assay on MOLT-4 leukemia it was 85.1%; in the assay with SR leukemia, 51.6%; with RPMI-8226 leukemia, 70.8%. Besides, the growth with OVCAR-8 ovarian was 94.6%; in the assay on OVCAR-4 ovarian it was 81.3%; with SK-OV-3 ovarian, 114%; in the assay with IGROV1 ovarian, 84.5%; in the assay with OVCAR-3 ovarian it was 100%.
With `O[C@H]1CO[C@H]2[C@@H]1OC[C@@H]2Oc1ccc(Nc2nc(Nc3ccc(F)c(Cl)c3)ncc2F)cc1Cl`, the growth with SK-MEL-2 melanoma is 113%; in the assay with EKVX NSCLC it was 92.2%; in the assay on SN12C renal, 97%; in the assay with UO-31 renal, 88%; in the assay on TK-10 renal, 105%; with ACHN renal, 105%. In addition, the growth was 93.5% with CAKI-1 renal; 94.4% in the assay with A498 renal; 103% in the assay on CCRF-CEM leukemia; 103% in the assay on MOLT-4 leukemia; 110% in the assay on SR leukemia; 116% with RPMI-8226 leukemia. Moreover, the growth in the assay on OVCAR-5 ovarian was 105%; with OVCAR-4 ovarian it was 96.9%; in the assay on SK-OV-3 ovarian, 110%; in the assay with IGROV1 ovarian, 102%; with OVCAR-3 ovarian, 103%; in the assay on HS 578T breast, 98.7%. Further, in the assay on NCI/ADR-RES ovarian, the growth is 97.6%.
